# Activity calls are given as the source filed them. Rule for the calls: active = hit-call score of the fitted dose curve at least 0.9, where 1 is the maximum; inactive = score below 0.9.
# Columns and labels:
# [1] = read-out: flavin-containing dimethylaniline monooxygenases 3 (FMO3), FMO3 (gene 2328); test: LTEA_HepaRG_FMO3: Life Technologies and Expression Analysis (LTEA) Assay for flavin-containing dimethylaniline monooxygenases 3 (FMO3) using HepaRG (AID 2283453); settings: mRNA level, 48 h; actives raise or lower the signal;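 for AC50: FMO3 transcript by TaqMan qRT-PCR normalized to ACTB GAPDH and POLR2A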
# Outline: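 Eight-point concentration-response in serum-free HepaRG cultures (top 100 uM, 0.5% DMSO, 48 h). Read-out: FMO3 mRNA level normalized to three endogenous control genes, fitted bidirectionally versus vehicle.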
# [2] = read-out: Cytochrome P450 (CYP1A1), CYP1A1 (gene 1543); test: LTEA_HepaRG_CYP1A1: Life Technologies and Expression Analysis (LTEA) Assay for Cytochrome P450 (CYP1A1) using HepaRG (AID 2283454); settings: mRNA level, 48 h; actives raise or lower the signal
# Outline: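 Differentiated human HepaRG cells, after 48 h plating, exposed in duplicate for 48 h in serum-free induction medium to 8 half-log concentrations up to 100 uM in 0.5% DMSO. CYP1A1 mRNA by qRT-PCR, normalized to ACTB/GAPDH/POLR2A; bidirectional fit versus DMSO.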
# [3] = read-out: CFLAR gene, CFLAR (gene 8837); test: LTEA_HepaRG_CFLAR: Life Technologies and Expression Analysis (LTEA) Assay for CFLAR gene using HepaRG (AID 2283455); settings: mRNA level, 48 h; actives raise or lower the signal
# Outline: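 Gain- or loss-of-signal changes in CFLAR transcript were fitted bidirectionally relative to 0.5% DMSO. Cells (HepaRG, duplicate wells) were dosed for 48 h across eight half-log concentrations topping at 100 uM; quantitation by TaqMan qRT-PCR.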
# [4] = read-out: Forkhead box O1 (FOXO1), FOXO1 (gene 2308); test: LTEA_HepaRG_FOXO1: Life Technologies and Expression Analysis (LTEA) Assay for Forkhead box O1 (FOXO1) using HepaRG (AID 2283456); settings: mRNA level, 48 h; actives raise or lower the signal
# Outline: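 Using one lot of HepaRG hepatic cells kept in 0.5% DMSO, the team applied test chemicals in duplicate, half-log dilutions from 100 uM, for 48 h. Expression, normalised to ACTB/GAPDH/POLR2A, was compared with vehicle in either direction.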
# [5] = read-out: growth arrest and DNA damage 45 (GADD45A), GADD45A (gene 1647); test: LTEA_HepaRG_GADD45A: Life Technologies and Expression Analysis (LTEA) Assay for growth arrest and DNA damage 45 (GADD45A) using HepaRG (AID 2283458); settings: mRNA level, 48 h; actives raise or lower the signal
# Outline: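 HepaRG, 48 h exposure, 8 conc. (top 100 uM, half-log steps), 0.5% DMSO vehicle, duplicates. Read-out: qRT-PCR mRNA level, housekeeping-normalized (ACTB/GAPDH/POLR2A). Curves fit bidirectionally vs DMSO baseline.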
# [6] = read-out: Forkhead box O3 (FOXO3), FOXO3 (gene 2309); test: LTEA_HepaRG_FOXO3: Life Technologies and Expression Analysis (LTEA) Assay for Forkhead box O3 (FOXO3) using HepaRG (AID 2283459); settings: mRNA level, 48 h; actives raise or lower the signal
# Outline: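 Gene-expression endpoint: FOXO3 transcript level by qRT-PCR in HepaRG cultures treated 48 h with chemicals up to 100 uM (half-log, 0.5% DMSO vehicle).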
# [7] = read-out: ABC Transporter (ABCB1), ABCB1 (gene 5243); test: LTEA_HepaRG_ABCB1: Life Technologies and Expression Analysis (LTEA) Assay for ABC Transporter (ABCB1) using HepaRG (AID 2283460); settings: mRNA level, 48 h; actives raise or lower the signal
# Outline: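 Human liver HepaRG line treated 48 h with up to 100 uM compound (eight half-log points, 0.5% DMSO); ABCB1 mRNA change fitted bidirectionally against DMSO controls.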
# [8] = read-out: growth arrest and DNA damage 45 (GADD45B), GADD45B (gene 4616); test: LTEA_HepaRG_GADD45B: Life Technologies and Expression Analysis (LTEA) Assay for growth arrest and DNA damage 45 (GADD45B) using HepaRG (AID 2283461); settings: mRNA level, 48 h; actives raise or lower the signal
# Outline: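 Differentiated human HepaRG cells in serum-free induction medium exposed 48 h in duplicate to eight concentrations, top 100 uM, half-log steps, 0.5% DMSO. GADD45B mRNA by TaqMan qRT-PCR, normalized to ACTB, GAPDH, POLR2A; bidirectional fit versus DMSO.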
# [9] = read-out: ABC Transporter (ABCC3), ABCC3 (gene 8714); test: LTEA_HepaRG_ABCC3: Life Technologies and Expression Analysis (LTEA) Assay for ABC Transporter (ABCC3) using HepaRG (AID 2283462); settings: mRNA level, 48 h; actives raise or lower the signal
# Outline: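 Differentiated human HepaRG cells exposed 48 h in serum-free induction medium, 0.5% DMSO vehicle, 8-point half-log series to 100 uM in duplicate. ABCC3 mRNA by qRT-PCR, normalised to ACTB, GAPDH, POLR2A; bidirectional fit vs DMSO.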
# [10] = read-out: ABC Transporter (ABCB11), ABCB11 (gene 8647); test: LTEA_HepaRG_ABCB11: Life Technologies and Expression Analysis (LTEA) Assay for ABC Transporter (ABCB11) using HepaRG (AID 2283463); settings: mRNA level, 48 h; actives raise or lower the signal
# Outline: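 Using HepaRG cultures held in 0.5% DMSO, chemicals were tested at half-log dilutions from 100 uM for 48 h. Induction or suppression of ABCB11 mRNA, normalized to ACTB, GAPDH and POLR2A, was fitted bidirectionally against vehicle.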
# [11] = read-out: ABC Transporter (ABCC2), ABCC2 (gene 1244); test: LTEA_HepaRG_ABCC2: Life Technologies and Expression Analysis (LTEA) Assay for ABC Transporter (ABCC2) using HepaRG (AID 2283464); settings: mRNA level, 48 h; actives raise or lower the signal
# Outline: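 Differentiated HepaRG cells in serum-free induction medium exposed 48 h to eight half-log concentrations up to 100 uM, 0.5% DMSO, in duplicate. ABCC2 mRNA measured by qRT-PCR (TaqMan, Fluidigm), normalized to ACTB, GAPDH and POLR2A. Fitted in both directions against DMSO.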
# [12] = read-out: Broad substrate specificity ATP-binding cassette transporter ABCG2 (Homo sapiens) (UniProt Q9UNQ0); test: LTEA_HepaRG_ABCG2: Life Technologies and Expression Analysis (LTEA) Assay for ABC Transporter (ABCG2) using HepaRG (AID 2283465); settings: mRNA level, 48 h; actives raise or lower the signal
# Outline: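 Gene expression of ABCG2 in HepaRG liver cells is quantified by qRT-PCR following 48 h exposure across an eight-point series topping at 100 uM. Values come from bidirectional fitting relative to DMSO vehicle.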
# [13] = read-out: ATP-citrate lyase (ACLY), ACLY (gene 47); test: LTEA_HepaRG_ACLY: Life Technologies and Expression Analysis (LTEA) Assay for ATP-citrate lyase (ACLY) using HepaRG (AID 2283466); settings: mRNA level, 48 h; actives raise or lower the signal
# Outline: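 ACLY expression changes in human HepaRG liver cells are quantified by qRT-PCR after 48 h exposure to test chemicals (maximum 100 uM, half-log steps). Values are fitted in both directions relative to 0.5% DMSO vehicle.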
# [14] = read-out: Peroxisomal acyl-coenzyme A oxidase 1 (ACOX1) gene, ACOX1 (gene 51); test: LTEA_HepaRG_ACOX1: Life Technologies and Expression Analysis (LTEA) Assay for Peroxisomal acyl-coenzyme A oxidase 1 (ACOX1) gene using HepaRG (AID 2283467); settings: mRNA level, 48 h; actives raise or lower the signal
# Outline: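 Human HepaRG hepatic cultures, 48 h treatment with test chemicals up to 100 uM. ACOX1 expression read by qRT-PCR relative to 0.5% DMSO vehicle.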
# [15] = read-out: Alkaline Phosphatase, Placental (ALPP) gene, ALPP (gene 250); test: LTEA_HepaRG_ALPP: Life Technologies and Expression Analysis (LTEA) Assay for Alkaline Phosphatase, Placental (ALPP) gene using HepaRG (AID 2283468); settings: mRNA level, 48 h; actives raise or lower the signal
# Outline: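 HepaRG cells plated 48 h, then exposed in duplicate for 48 h in serum-free induction medium to 8-point half-log series from 100 uM in 0.5% DMSO. ALPP mRNA by TaqMan qRT-PCR, normalized to ACTB/GAPDH/POLR2A; bidirectional fit versus DMSO.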
# [16] = read-out: Bcl-2 (BAD) gene, BAD (gene 572); test: LTEA_HepaRG_BAD: Life Technologies and Expression Analysis (LTEA) Assay for Bcl-2 (BAD) gene using HepaRG (AID 2283469); settings: mRNA level, 48 h; actives raise or lower the signal
# Outline: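 Activity values reflect up- or down-regulation of BAD mRNA in human HepaRG hepatic cells treated 48 h in serum-free medium, with eight-point half-log dosing capped at 100 uM and 0.5% DMSO vehicle.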
# [17] = read-out: Bcl-2 (BAX) gene, BAX (gene 581); test: LTEA_HepaRG_BAX: Life Technologies and Expression Analysis (LTEA) Assay for Bcl-2 (BAX) gene using HepaRG (AID 2283470); settings: mRNA level, 48 h; actives raise or lower the signal
# Outline: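 qRT-PCR read-out of BAX mRNA, normalized to three housekeeping genes, after 48 h chemical exposure of human HepaRG cells in serum-free induction medium; eight-point half-log series, top 100 uM, 0.5% DMSO vehicle; bidirectional fit versus DMSO.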
# [18] = read-out: adenosine kinase (ADK) gene, ADK (gene 132); test: LTEA_HepaRG_ADK: Life Technologies and Expression Analysis (LTEA) Assay for adenosine kinase (ADK) gene using HepaRG (AID 2283471); settings: mRNA level, 48 h; actives raise or lower the signal
# Outline: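 Following 48 h exposure of HepaRG cells in 0.5% DMSO (top concentration 100 uM, duplicate wells), ADK mRNA induction or suppression was measured by qRT-PCR, normalised to ACTB/GAPDH/POLR2A, and fitted bidirectionally relative to vehicle.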
# [19] = read-out: Alpha-fetoprotein (AFP) gene, AFP (gene 174); test: LTEA_HepaRG_AFP: Life Technologies and Expression Analysis (LTEA) Assay for Alpha-fetoprotein (AFP) gene using HepaRG (AID 2283472); settings: mRNA level, 48 h; actives raise or lower the signal
# Outline: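 qRT-PCR (Fluidigm TaqMan) readout of AFP transcript, normalized to three housekeeping genes, fitted bidirectionally against 0.5% DMSO baseline. HepaRG cells received chemicals for 48 h in serum-free induction medium, top concentration 100 uM, half-log steps.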
# [20] = CEETOX_H295R_TESTO: CeeTox H295R High-throughput Steroidogenesis Assay for Testosterone (TESTO) (AID 2283457); settings: actives raise or lower the signal
# Outline: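 H295R adrenal cells, passage ≤10, exposed to chemicals for 48 h. Testosterone in medium measured by MTBE extraction and HPLC-MS/MS against a 7-point standard curve. Bidirectional fit versus DMSO; MTT viability checked in the same wells.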
# Broad substrate specificity ATP-binding cassette transporter ABCG2 (Homo sapiens), sequence (Q9UNQ0 whole entry, looked up): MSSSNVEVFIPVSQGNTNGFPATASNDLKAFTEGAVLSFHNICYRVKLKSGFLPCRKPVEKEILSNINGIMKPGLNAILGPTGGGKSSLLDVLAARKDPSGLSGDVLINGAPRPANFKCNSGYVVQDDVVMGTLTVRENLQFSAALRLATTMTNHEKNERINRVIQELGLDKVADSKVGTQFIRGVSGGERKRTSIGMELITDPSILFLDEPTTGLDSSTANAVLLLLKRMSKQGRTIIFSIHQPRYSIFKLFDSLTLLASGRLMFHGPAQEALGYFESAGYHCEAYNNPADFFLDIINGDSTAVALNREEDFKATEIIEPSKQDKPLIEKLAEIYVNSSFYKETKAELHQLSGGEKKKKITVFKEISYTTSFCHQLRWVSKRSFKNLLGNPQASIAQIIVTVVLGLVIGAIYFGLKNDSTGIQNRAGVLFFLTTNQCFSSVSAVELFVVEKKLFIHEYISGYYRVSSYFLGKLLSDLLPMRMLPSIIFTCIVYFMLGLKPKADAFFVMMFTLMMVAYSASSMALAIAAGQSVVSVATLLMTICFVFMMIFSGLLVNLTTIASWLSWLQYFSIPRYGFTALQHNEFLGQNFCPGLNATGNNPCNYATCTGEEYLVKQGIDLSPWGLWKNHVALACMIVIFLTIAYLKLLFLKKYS
smiles,measurement,setting,value
CNC(=O)Oc1cccc(N=CN(C)C)c1,outcome,[1],inactive
same,AC50,[2],50.2 µM (active)
same,outcome,[3],inactive
same,outcome,[4],inactive
same,outcome,[5],inactive
same,outcome,[6],inactive
same,outcome,[7],inactive
same,outcome,[8],inactive
same,outcome,[9],inactive
same,outcome,[10],inactive
same,outcome,[11],inactive
same,outcome,[12],inactive
same,outcome,[13],inactive
same,outcome,[14],inactive
same,outcome,[15],inactive
same,outcome,[16],inactive
same,outcome,[17],inactive
same,outcome,[18],inactive
same,outcome,[19],inactive
CC1(c2ccc(Oc3ccccc3)cc2)OC(=O)N(Nc2ccccc2)C1=O (stereo unspecified),AC50,[1],24.4 µM (active)
same,AC50,[2],14.1 µM (active)
same,outcome,[3],inactive
same,AC50,[4],50.2 µM (active)
same,AC50,[5],13 µM (active)
same,AC50,[6],4.78 µM (active)
same,outcome,[7],inactive
same,outcome,[8],inactive
same,outcome,[9],inactive
same,AC50,[10],8.3 µM (active)
same,AC50,[11],79.3 µM (active)
same,AC50,[12],13.2 µM (active)
same,AC50,[13],3.66 µM (active)
same,AC50,[15],11.2 µM (active)
same,outcome,[16],inactive
same,AC50,[17],12.2 µM (active)
same,AC50,[18],73.7 µM (active)
same,AC50,[19],9.81 µM (active)
O=[N+]([O-])c1c(Cl)c(Cl)c(Cl)c(Cl)c1Cl,outcome,[1],inactive
same,AC50,[2],81.3 µM (active)
same,outcome,[3],inactive
same,outcome,[4],inactive
same,outcome,[20],inactive
same,outcome,[5],inactive
same,outcome,[6],inactive
same,outcome,[7],inactive
same,AC50,[8],60.7 µM (active)
same,outcome,[9],inactive
same,outcome,[10],inactive
same,outcome,[11],inactive
same,outcome,[12],inactive
same,outcome,[13],inactive
same,outcome,[15],inactive
same,outcome,[16],inactive
same,outcome,[17],inactive
same,outcome,[18],inactive
same,outcome,[19],inactive
